{
  "source": "PubChem BioAssay (NCI)",
  "note": "About 83,000 compounds went through this panel and 20% of them were active in at least one assay; those are over-represented in the sample as a whole.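 How to read the values: 0–100, growth inhibition (40 = 60% inhibited); 0, no net growth; -100 to 0, cell death (-40 = 40% of starting cells died; -100 = all dead).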 Unmarked numbers belong to inactive results. Calls of active or inactive are those of the source.",
  "data": [
    {"tested_on": "OVCAR-8 ovarian", "experiment": "NCI-60 one-dose screen, 48 h (100 = growth as untreated, 0 = no growth, -100 = all killed)", "settings": "10 µM unless noted", "procedure": "Growth inhibition of the OVCAR-8 human tumor cell line is measured as a screen for anti-cancer activity. Cells are grown in 96 well plates and exposed to the test compound for 48 hours. Compounds are tested at a single concentration, which is 10^-5 M for most compounds. The reported endpoint is percent growth (GI% or GIPRCNT), where numbers from 0 - 100% represent growth inhibition, and numbers from -100% - 0 represent cell death. For example, a value of 40 represents 60% growth inhibition. A value of 0 means no net growth occurred over the course of the experiment. A value of -40 indicates 40% of cells at the beginning of the experiment died by the end of the experiment. A value of -100 means all cells are dead at the end of the experiment.\nNCI-60 Human Tumor Cell Lines Screen was performed using the standard one-dose NCI protocol, which is described in more detail at https://dtp.cancer.gov/discovery_development/nci-60/default.htm.\nCompounds with GIPRCNT values below 10 were considered active. Activity score was based on GIPRCNT using the following formula: […]\nScore is 0 for GIPRCNT values of 100 or above, 50 for GIPRCNT values of 0, and 100 for GIPRCNT values of -100.", "values": [
      {"smiles": "COc1ccc2c(c1)sc1nc(-c3ccc(N(C)C)cc3)cn12", "growth": "95.2%"},
      {"smiles": "CCOC(=O)CNC(=O)C1(NC(=O)CNC(=O)OCc2ccccc2)CCCC1", "growth": "107%"},
      {"smiles": "N#Cc1c(NC(=O)c2ccco2)[n+]([O-])c2ccccc2[n+]1[O-]", "growth": "90.3%"},
      {"smiles": "O=C(CSc1ncc(-c2ccccc2)n1-c1ccccc1)Nc1ccc(-c2nc3ccccc3s2)cc1", "growth": "27.2%"},
      {"smiles": "O=C(NC1CCCCC1)c1ccc(Nc2ncnc3c2cnn3-c2ccccc2)cc1", "growth": "21.6%"},
      {"smiles": "COc1ccc(C(=O)COc2ccc(/C=C3\\Oc4ccc5ccccc5c4C3=O)cc2)cc1", "growth": "90.6%"},
      {"smiles": "COc1ccc(C(=O)COc2cccc(/C=C3\\CSc4ccc(Cl)cc4C3=O)c2)cc1", "growth": "78.4%"},
      {"smiles": "Nc1nc2c(c(=O)[nH]1)C1(C(=O)Nc3ccccc31)c1c(nc(N)[nH]c1=O)N2", "growth": "114%"},
      {"smiles": "CN[C@@H]1C(OC2[C@H](O[C@H]3[C@H](O)[C@@H](O)[C@H](N=C(N)N)[C@@H](O)[C@@H]3N=C(N)N)OC(C)[C@]2(O)CO)OC(CO)C(O)C1O", "note": "(stereo not given in full)", "growth": "103%"},
      {"smiles": "N#Cc1c(-c2ccccc2)cc(-c2ccccc2)n(CCCCCCC(=O)O)c1=O", "growth": "69.4%"},
      {"smiles": "O=C(NCCNC(=O)Oc1cccc2ccccc12)Oc1cccc2ccccc12", "growth": "100%"},
      {"smiles": "COc1ccc2c(c1)C(=Nc1cc(OC)c(OC)c(OC)c1)C(=O)N2", "growth": "105%"},
      {"smiles": "N#CSCC1CC(O)(c2ccccc2)C(c2ccccc2)C(c2ccc(Cl)cc2)O1", "note": "(stereo not given)", "growth": "-86.1% (active)"},
      {"smiles": "O=c1oc2c(cc1-c1ccc([N+](=O)[O-])cc1)C(O)Oc1ccccc1-2", "note": "(stereo not given)", "growth": "94.7%"},
      {"smiles": "O=C1Nc2ccc(Cl)cc2[C@@](C#CC2CC2)(C(F)(F)F)O1", "growth": "91.3%"},
      {"smiles": "COc1c(Br)cc(C(c2cc(Br)c(OC)c(Br)c2)c2ccccc2C(=O)O)cc1Br", "growth": "102%"},
      {"smiles": "CC(=O)Nc1cc(C(c2ccccc2)c2ccccc2)cc(C(c2ccccc2)c2ccccc2)c1C", "growth": "73.8%"},
      {"smiles": "Cn1c(=O)c2[nH]c(=S)n(Cc3ccccc3)c2n(C)c1=O", "growth": "111%"},
      {"smiles": "CC1=C([Se]CC(OC(=O)[C@@H](CSSC(C)(C)C)NC(=O)C(C)(C)C)C(=O)NCCCCCC(=O)OCc2ccccc2)C(=O)c2ccccc2C1=O", "note": "(stereo not given in full)", "growth": "8.55% (active)"},
      {"smiles": "CC1C(C)N(C(=O)CCl)c2ccccc2N1C(=O)CCl", "note": "(stereo not given)", "growth": "-20.8% (active)"},
      {"smiles": "CC(=O)N1N=C(c2ccc3c(c2)OCO3)CC1c1c(C)nn(-c2ccccc2)c1N(C)Cc1ccccc1", "note": "(stereo not given)", "growth": "76.7%"},
      {"smiles": "O=C1N=C(N2CCOCC2)S/C1=C\\c1cn(-c2ccccc2)nc1-c1ccccc1", "growth": "69.9%"},
      {"smiles": "CCCCN=C(N)c1ccc(OCCSCCOc2ccc(C(N)=NCCCC)cc2)cc1", "growth": "40.7%"},
      {"smiles": "N#Cc1c(-c2ccccc2)cc(-c2ccccc2)n(CC(=O)O)c1=O", "growth": "57.1%"},
      {"smiles": "CCOC(=O)OCC(=O)[C@@]1(O)CC[C@H]2[C@@H]3CCC4=CC(=O)CC[C@]4(C)[C@H]3[C@@H](O)C[C@@]21C", "growth": "94.5%"},
      {"smiles": "C#C[C@]1(O)CCC2C3CCc4cc(O)ccc4C3CC[C@@]21C", "note": "(stereo not given in full)", "growth": "47.5%"},
      {"smiles": "COc1cccc(/C=C2\\Cc3ccccc3C2=O)c1", "growth": "97.2%"},
      {"smiles": "Cc1onc(-c2ccccc2Cl)c1C(=O)N[C@@H]1C(=O)N2[C@@H]1SC(C)(C)[C@@H]2C(=O)O", "growth": "106%"},
      {"smiles": "COc1cc(C2CC(c3ccc(C)cc3)=NN2C=O)ccc1OCCN(C)C", "note": "(stereo not given)", "growth": "92.6%"},
      {"smiles": "O=C(CNc1ccc2c(c1)C(=O)c1ccccc1C2=O)Nc1ccc2c(c1)C(=O)c1ccccc1C2=O", "growth": "-25.3% (active)"},
      {"smiles": "COc1cc(C(=O)/C=C/c2cccc(Nc3ccnc4cc(Cl)ccc34)c2)cc(OC)c1OC", "growth": "-41% (active)"},
      {"smiles": "Nc1ccc2c(c1Br)Cc1ccccc1-2", "growth": "98.6%"},
      {"smiles": "Nc1nc(SCc2cccnc2)c2ncn(C3OC(CO)C(O)C3O)c2n1", "note": "(stereo not given)", "growth": "97.1%"},
      {"smiles": "CCOc1cc(/C=C/C(=O)C(C(=O)/C=C/c2ccc(OC(=O)CNc3nc4ccccc4[nH]3)c(OCC)c2)C(=O)CNc2nc3ccccc3[nH]2)ccc1OC(=O)CNc1nc2ccccc2[nH]1", "growth": "9.36% (active)"},
      {"smiles": "O=C(CNC(=O)c1cccc2ccccc12)Nc1ccccc1Oc1cccc(O)c1", "growth": "15.3% [5 µM]"},
      {"smiles": "O=C(/C=C(\\Nc1ccccc1)c1ccccc1)c1cn(-c2ccc([N+](=O)[O-])cc2)nn1", "growth": "53.5%"},
      {"smiles": "CCOC(=O)C(Br)=P(c1ccccc1)(c1ccccc1)c1ccccc1", "growth": "90.4%"},
      {"smiles": "CCCCc1ccc(C(N)=O)nc1", "growth": "107%"},
      {"smiles": "Oc1c(N=Nc2nn[nH]n2)ccc2ccccc12", "growth": "91%"},
      {"smiles": "CC(=O)Nc1c(Cl)cc2c(c1Cl)Cc1cc([N+](=O)[O-])ccc1-2", "growth": "77.7%"}
    ]}
  ]
}
